{
  "source": "paper PMC7862700",
  "about": "“An all-to-all approach to the identification of sequence-specific readers for epigenetic DNA modifications on cytosine”",
  "assay_in_all_cases": "DAPPL (digital affinity profiling via proximity ligation, sequencing); 10 mM Tris-HCl pH 7.5, 50 mM NaCl, 1 mM DTT, 4% glycerol, room temperature, 30 min; GST-TFs on glutathione beads, 16-mer random dsDNA library, 0.1% formaldehyde crosslink after washing; high values mean tight binding",
  "settings_in_all_cases": "protein: recombinant; tags: N-terminal GST; dsDNA, one strand shown",
  "key": {"FEV": {"biological_target": "T1, FEV (Homo sapiens, UniProt Q99581 1-238)", "T1 sequence": "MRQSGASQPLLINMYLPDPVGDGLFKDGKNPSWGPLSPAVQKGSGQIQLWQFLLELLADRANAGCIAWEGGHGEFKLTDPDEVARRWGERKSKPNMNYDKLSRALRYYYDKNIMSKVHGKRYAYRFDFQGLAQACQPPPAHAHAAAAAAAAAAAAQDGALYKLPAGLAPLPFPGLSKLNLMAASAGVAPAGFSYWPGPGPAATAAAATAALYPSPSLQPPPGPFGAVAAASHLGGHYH", "summary_of_the_method": "(§1)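 Binding signal is defined as a hexamer's read frequency for one factor over its frequency for the tag-only sample. To obtain reads, GST-fused human transcription factors were expressed in yeast, captured on glutathione beads, barcoded with DNA and pooled with that sample. Pools met 200 nmole of a 16-mer random double-stranded DNA library in Tris/NaCl/DTT/glycerol buffer for 30 min at room temperature before washing, 0.1% formaldehyde crosslinking, proximity ligation (BsaI/T4 ligase, 1 h, 37 °C), PCR and Illumina NextSeq500 sequencing.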"}, "ETV5": {"biological_target": "ETV5 (Homo sapiens, UniProt P41161 1-510)", "sequence (P41161 whole entry)": "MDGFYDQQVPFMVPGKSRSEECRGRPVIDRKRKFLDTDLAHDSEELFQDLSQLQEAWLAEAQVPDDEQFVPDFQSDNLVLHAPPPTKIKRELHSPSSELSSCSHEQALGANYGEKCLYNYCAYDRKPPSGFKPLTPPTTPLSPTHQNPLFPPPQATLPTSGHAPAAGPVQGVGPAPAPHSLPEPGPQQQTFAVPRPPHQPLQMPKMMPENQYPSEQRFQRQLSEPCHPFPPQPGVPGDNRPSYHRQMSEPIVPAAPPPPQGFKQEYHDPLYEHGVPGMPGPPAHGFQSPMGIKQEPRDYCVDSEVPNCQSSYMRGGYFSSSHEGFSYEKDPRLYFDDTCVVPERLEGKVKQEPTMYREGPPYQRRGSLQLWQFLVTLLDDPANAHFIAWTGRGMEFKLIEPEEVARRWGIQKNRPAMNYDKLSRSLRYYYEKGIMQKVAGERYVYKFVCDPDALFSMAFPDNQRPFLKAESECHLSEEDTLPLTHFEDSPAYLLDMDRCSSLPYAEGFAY", "summary_of_the_method": "as §1"}, "ELF4": {"biological_target": "ELF4 (Homo sapiens, UniProt Q99607 1-663)", "sequence (Q99607 whole entry)": "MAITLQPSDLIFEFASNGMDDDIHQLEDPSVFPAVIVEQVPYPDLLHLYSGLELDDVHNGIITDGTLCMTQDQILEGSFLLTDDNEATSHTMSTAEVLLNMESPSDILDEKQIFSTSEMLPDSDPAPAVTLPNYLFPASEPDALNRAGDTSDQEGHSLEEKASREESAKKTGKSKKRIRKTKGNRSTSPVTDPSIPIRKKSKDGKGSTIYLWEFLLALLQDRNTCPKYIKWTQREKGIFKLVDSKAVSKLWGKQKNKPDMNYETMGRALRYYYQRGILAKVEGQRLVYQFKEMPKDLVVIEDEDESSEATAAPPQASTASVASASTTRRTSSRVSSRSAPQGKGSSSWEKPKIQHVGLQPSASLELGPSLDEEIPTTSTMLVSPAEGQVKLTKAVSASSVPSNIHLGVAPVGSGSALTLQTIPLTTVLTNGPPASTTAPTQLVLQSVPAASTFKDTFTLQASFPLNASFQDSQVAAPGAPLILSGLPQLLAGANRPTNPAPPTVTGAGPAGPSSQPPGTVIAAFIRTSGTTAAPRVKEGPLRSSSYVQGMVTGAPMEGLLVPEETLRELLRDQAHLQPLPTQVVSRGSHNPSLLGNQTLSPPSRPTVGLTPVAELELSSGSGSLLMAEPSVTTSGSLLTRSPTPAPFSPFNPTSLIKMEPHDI", "summary_of_the_method": "as §1"}, "ETV1": {"biological_target": "ETV1 (Homo sapiens, UniProt P50549 1-477)", "sequence (P50549 whole entry)": "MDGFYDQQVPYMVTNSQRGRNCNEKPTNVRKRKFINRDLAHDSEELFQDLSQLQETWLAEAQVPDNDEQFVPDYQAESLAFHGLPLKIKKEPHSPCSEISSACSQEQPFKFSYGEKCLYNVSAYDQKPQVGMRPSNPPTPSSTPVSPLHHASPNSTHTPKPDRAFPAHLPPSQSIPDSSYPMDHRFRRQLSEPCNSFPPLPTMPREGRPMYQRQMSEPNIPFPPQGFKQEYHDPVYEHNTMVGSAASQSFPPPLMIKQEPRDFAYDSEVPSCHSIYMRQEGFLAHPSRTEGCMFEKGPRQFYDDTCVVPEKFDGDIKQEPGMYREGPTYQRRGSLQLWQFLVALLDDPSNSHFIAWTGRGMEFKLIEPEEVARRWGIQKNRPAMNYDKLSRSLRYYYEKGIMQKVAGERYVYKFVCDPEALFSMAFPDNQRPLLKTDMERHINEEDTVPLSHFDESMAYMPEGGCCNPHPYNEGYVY", "summary_of_the_method": "as §1"}, "ERF": {"biological_target": "T2, ERF (Homo sapiens, UniProt P50548 1-548)", "T2 sequence": "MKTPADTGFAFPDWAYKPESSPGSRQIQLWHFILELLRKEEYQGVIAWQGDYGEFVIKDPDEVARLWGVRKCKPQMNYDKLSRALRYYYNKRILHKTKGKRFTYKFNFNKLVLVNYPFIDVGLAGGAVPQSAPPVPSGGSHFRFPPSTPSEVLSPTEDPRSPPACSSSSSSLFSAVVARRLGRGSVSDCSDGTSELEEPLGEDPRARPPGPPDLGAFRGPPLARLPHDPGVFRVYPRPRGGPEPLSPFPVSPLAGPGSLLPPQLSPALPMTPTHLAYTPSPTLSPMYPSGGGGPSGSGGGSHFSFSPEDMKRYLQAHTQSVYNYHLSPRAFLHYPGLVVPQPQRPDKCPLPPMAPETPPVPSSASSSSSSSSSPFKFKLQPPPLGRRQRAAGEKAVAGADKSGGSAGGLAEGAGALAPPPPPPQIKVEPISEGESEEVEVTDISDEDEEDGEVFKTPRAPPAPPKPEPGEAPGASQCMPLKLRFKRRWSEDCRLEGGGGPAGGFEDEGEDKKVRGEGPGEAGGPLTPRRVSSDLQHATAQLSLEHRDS", "summary_of_the_method": "as §1"}, "ETV3L": {"biological_target": "T3, ETV3L (Homo sapiens, UniProt Q6ZN32 1-361)", "T3 sequence": "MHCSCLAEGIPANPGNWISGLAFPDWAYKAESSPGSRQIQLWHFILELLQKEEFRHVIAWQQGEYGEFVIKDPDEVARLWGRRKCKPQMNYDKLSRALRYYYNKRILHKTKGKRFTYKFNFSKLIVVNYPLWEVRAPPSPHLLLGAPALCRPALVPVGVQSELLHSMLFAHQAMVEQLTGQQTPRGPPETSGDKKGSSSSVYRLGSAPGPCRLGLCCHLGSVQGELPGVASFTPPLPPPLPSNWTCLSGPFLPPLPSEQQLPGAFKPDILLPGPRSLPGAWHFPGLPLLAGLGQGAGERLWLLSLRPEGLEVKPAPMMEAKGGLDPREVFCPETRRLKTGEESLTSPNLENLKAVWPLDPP", "summary_of_the_method": "as §1"}, "ETS2": {"biological_target": "T4, ETS2 (Homo sapiens, UniProt P15036 1-469)", "T4 sequence": "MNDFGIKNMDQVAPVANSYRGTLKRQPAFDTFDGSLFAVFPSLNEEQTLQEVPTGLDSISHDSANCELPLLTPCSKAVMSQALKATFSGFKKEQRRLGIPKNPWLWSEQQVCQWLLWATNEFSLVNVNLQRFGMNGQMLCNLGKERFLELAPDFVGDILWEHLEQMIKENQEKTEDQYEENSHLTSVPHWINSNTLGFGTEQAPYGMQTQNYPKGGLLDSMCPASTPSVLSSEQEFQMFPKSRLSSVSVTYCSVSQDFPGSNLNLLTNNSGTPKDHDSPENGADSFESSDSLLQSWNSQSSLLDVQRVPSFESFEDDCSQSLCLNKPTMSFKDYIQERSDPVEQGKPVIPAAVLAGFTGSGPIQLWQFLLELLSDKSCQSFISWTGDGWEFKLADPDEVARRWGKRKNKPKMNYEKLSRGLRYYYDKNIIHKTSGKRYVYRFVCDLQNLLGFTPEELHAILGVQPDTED", "summary_of_the_method": "as §1"}, "SPDEF": {"biological_target": "T5, SPDEF (Homo sapiens, UniProt O95238 1-335)", "T5 sequence": "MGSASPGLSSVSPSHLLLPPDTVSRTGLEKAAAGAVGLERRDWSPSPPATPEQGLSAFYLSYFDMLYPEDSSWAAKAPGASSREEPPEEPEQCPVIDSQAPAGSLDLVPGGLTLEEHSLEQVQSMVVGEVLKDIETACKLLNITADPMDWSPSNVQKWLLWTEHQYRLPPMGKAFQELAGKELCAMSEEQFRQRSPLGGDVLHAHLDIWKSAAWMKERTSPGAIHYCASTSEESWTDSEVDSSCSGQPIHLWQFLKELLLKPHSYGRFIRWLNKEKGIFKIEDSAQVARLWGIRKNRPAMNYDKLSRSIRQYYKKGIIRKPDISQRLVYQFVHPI", "summary_of_the_method": "as §1"}, "ETV3": {"biological_target": "T6, ETV3 (Homo sapiens, UniProt P41162-2 1-143)", "T6 sequence": "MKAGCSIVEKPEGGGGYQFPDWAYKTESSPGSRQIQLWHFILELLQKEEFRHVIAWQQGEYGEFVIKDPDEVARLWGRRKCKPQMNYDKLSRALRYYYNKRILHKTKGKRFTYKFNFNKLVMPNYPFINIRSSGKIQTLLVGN", "summary_of_the_method": "as §1"}, "ETV6": {"biological_target": "ETV6 (Homo sapiens, UniProt P41212 1-452)", "sequence (P41212 whole entry)": "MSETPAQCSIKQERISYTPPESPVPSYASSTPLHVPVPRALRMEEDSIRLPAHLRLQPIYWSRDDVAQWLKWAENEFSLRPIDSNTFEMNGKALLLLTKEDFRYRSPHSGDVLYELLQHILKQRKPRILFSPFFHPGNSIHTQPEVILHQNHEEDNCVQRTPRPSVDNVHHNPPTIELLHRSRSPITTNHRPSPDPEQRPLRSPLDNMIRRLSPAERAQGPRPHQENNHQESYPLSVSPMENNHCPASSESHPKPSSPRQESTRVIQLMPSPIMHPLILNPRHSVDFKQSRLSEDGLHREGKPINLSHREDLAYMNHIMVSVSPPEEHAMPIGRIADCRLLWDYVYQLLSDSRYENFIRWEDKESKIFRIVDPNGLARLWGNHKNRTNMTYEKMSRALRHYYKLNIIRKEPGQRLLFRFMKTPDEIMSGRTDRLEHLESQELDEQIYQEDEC", "summary_of_the_method": "as §1"}},
  "data": [
    {"sequence": "ACCATT", "values": [
      {"measurement": "binding signal", "setting": "FEV", "value": "1.15 fold enrichment (6-mer frequency, TF over GST control)"},
      {"measurement": "binding signal", "setting": "ETV5", "value": "1.08 fold enrichment (6-mer frequency, TF over GST control)"},
      {"measurement": "binding signal", "setting": "ELF4", "value": "1.19 fold enrichment (6-mer frequency, TF over GST control)"},
      {"measurement": "binding signal", "setting": "ETV1", "value": "1.14 fold enrichment (6-mer frequency, TF over GST control)"},
      {"measurement": "binding signal", "setting": "ERF", "value": "1.03 fold enrichment (6-mer frequency, TF over GST control)"},
      {"measurement": "binding signal", "setting": "ETV3L", "value": "1.16 fold enrichment (6-mer frequency, TF over GST control)"},
      {"measurement": "binding signal", "setting": "ETS2", "value": "1.15 fold enrichment (6-mer frequency, TF over GST control)"},
      {"measurement": "binding signal", "setting": "SPDEF", "value": "1 fold enrichment (6-mer frequency, TF over GST control)"},
      {"measurement": "binding signal", "setting": "ETV3", "value": "1.1 fold enrichment (6-mer frequency, TF over GST control)"},
      {"measurement": "binding signal", "setting": "ETV6", "value": "1.14 fold enrichment (6-mer frequency, TF over GST control)"}
    ]}
  ]
}
